Holding throughout (experiment): DAPPL (digital affinity profiling via proximity ligation, sequencing); 10 mM Tris-HCl pH 7.5, 50 mM NaCl, 1 mM DTT, 4% glycerol, room temperature, 30 min; GST-TFs on glutathione beads, 16-mer random dsDNA library, 0.1% formaldehyde crosslink after washing; high values mean tight binding
One experiment addresses T1, FEV (Homo sapiens, UniProt Q99581 1-238).
T1 sequence: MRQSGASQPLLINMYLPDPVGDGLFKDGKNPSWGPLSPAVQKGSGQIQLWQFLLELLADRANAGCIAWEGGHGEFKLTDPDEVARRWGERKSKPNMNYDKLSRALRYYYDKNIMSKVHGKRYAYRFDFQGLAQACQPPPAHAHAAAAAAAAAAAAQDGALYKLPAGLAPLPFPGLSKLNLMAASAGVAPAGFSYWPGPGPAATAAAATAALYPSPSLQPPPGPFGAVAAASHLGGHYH
Conditions: protein: recombinant; tags: N-terminal GST; dsDNA, one strand shown. In short, it runs like this:
(§1)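 A tag-only sample was pooled with DNA-barcoded human transcription factors that had been expressed in yeast as GST fusions and captured on glutathione beads. The pools were incubated for 30 min at room temperature with 200 nmole of a random double-stranded 16-mer DNA library in Tris/NaCl/DTT/glycerol buffer, then washed, crosslinked with 0.1% formaldehyde, proximity-ligated (BsaI/T4 ligase, 1 h, 37 °C), PCR-amplified and sequenced on an Illumina NextSeq500. Binding signal is each hexamer's read frequency for a factor divided by its frequency for the tag-only sample.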

In another experiment the target is ETV5 (Homo sapiens, UniProt P41161 1-510). Particulars: protein: recombinant; tags: N-terminal GST; dsDNA, one strand shown. In short, it runs like this:
as §1

The target in the next experiment is HSF1 (Homo sapiens, UniProt Q00613 1-529). Conditions: protein: recombinant; tags: N-terminal GST; chain copies: 3; dsDNA, one strand shown. Summed up: as §1
The target in the next experiment is T2, SPIC (Homo sapiens, UniProt Q8N5J4 1-248).
T2 sequence: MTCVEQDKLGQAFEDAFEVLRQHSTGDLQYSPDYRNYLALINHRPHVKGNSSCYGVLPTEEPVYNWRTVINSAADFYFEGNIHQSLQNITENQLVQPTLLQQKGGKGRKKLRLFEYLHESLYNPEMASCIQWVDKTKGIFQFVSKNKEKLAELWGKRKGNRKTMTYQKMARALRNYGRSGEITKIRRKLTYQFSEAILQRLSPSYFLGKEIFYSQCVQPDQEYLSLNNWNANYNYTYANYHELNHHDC
Particulars: protein: recombinant; tags: N-terminal GST; dsDNA, one strand shown. Summed up: as §1

The target of the next experiment is ELF4 (Homo sapiens, UniProt Q99607 1-663). Particulars: protein: recombinant; tags: N-terminal GST; dsDNA, one strand shown. Summed up:
as §1

The target in the next experiment is T3, ELK4 (Homo sapiens, UniProt P28324-2 1-405).
T3 sequence: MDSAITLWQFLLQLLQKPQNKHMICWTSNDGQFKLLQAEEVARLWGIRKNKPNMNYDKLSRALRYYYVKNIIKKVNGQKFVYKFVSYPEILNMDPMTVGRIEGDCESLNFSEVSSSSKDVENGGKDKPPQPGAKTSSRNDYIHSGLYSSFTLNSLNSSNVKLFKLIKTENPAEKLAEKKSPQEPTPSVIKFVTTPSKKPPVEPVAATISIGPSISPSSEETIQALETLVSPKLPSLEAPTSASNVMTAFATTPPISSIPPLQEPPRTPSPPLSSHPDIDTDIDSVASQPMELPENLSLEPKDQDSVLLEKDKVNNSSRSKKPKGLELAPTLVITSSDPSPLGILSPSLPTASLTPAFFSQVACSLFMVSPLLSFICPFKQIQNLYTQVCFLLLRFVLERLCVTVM
Conditions: protein: recombinant; tags: N-terminal GST; dsDNA, one strand shown. Summed up: as §1

Another experiment deals with T4, ETV2 (Homo sapiens, UniProt O00321 1-342).
T4 sequence: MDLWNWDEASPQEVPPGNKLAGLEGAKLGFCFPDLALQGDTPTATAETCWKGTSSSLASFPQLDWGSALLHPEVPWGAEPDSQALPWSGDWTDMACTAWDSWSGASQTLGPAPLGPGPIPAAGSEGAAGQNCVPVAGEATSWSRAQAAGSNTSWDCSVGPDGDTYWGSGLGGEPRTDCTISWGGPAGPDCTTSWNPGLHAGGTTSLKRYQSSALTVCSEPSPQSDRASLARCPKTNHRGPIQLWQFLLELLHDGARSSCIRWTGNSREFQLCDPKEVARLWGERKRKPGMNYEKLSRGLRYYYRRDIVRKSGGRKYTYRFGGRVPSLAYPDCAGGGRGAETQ
Conditions: protein: recombinant; tags: N-terminal GST; dsDNA, one strand shown. Summed up:
as §1

The target of the next experiment is T5, ELF3 (Homo sapiens, UniProt P78545 1-371).
T5 sequence: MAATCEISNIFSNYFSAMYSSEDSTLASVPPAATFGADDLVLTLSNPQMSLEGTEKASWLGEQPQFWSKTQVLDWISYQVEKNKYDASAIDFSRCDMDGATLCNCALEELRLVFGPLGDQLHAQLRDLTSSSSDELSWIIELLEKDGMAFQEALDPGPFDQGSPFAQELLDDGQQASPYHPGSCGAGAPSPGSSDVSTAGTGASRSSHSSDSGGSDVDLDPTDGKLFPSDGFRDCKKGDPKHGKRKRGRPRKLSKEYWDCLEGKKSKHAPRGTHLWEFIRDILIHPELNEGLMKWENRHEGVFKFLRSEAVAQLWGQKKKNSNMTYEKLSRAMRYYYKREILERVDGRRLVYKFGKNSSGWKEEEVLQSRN
Conditions: protein: recombinant; tags: N-terminal GST; dsDNA, one strand shown. Summed up: as §1

The next experiment deals with CRX (Homo sapiens, UniProt O43186 1-299). Particulars: protein: recombinant; tags: N-terminal GST; dsDNA, one strand shown. Summed up: as §1
A further experiment has as its target ETV1 (Homo sapiens, UniProt P50549 1-477). Particulars: protein: recombinant; tags: N-terminal GST; dsDNA, one strand shown. In short, it runs like this:
as §1

Another experiment addresses T6, ERF (Homo sapiens, UniProt P50548 1-548).
T6 sequence: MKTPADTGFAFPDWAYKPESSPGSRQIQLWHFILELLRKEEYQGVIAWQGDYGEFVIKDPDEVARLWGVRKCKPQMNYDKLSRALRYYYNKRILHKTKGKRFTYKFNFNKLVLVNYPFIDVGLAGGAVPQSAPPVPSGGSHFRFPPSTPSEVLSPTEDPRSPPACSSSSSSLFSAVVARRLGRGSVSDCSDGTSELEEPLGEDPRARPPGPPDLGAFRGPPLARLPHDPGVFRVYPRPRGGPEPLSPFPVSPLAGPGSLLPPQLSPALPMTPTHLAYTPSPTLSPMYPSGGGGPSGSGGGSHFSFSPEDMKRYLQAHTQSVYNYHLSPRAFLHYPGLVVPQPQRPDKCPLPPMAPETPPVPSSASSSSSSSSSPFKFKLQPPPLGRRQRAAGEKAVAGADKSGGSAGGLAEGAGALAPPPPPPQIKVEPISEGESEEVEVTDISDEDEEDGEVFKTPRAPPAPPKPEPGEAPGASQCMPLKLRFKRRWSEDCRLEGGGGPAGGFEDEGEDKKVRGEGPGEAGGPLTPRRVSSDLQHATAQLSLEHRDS
Conditions: protein: recombinant; tags: N-terminal GST; dsDNA, one strand shown. Summed up: as §1

The next experiment deals with T7, ETV3L (Homo sapiens, UniProt Q6ZN32 1-361).
T7 sequence: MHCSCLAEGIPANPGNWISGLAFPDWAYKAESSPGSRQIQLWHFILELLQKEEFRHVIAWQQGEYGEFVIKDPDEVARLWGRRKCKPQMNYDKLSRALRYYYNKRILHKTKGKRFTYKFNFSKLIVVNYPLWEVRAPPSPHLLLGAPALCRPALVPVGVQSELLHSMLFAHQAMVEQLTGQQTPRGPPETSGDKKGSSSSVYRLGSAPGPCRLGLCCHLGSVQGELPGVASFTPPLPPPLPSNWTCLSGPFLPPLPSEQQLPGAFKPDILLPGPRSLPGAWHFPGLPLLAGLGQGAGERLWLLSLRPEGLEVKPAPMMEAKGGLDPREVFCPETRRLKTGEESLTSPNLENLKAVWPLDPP
Conditions: protein: recombinant; tags: N-terminal GST; dsDNA, one strand shown. Summed up: as §1

The target of another experiment is T8, ETS2 (Homo sapiens, UniProt P15036 1-469).
T8 sequence: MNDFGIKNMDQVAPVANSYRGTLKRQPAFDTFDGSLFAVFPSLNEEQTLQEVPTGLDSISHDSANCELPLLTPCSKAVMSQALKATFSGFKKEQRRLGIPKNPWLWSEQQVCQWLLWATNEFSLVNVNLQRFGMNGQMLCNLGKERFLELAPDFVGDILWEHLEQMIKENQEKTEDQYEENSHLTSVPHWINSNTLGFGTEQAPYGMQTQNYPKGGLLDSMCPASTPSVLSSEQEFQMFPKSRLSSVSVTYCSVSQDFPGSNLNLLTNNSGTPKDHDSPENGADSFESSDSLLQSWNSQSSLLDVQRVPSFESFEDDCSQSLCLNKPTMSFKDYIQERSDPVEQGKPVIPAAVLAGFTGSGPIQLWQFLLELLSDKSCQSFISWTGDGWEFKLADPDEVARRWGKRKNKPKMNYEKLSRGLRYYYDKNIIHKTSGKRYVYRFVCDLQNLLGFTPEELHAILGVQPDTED
Conditions: protein: recombinant; tags: N-terminal GST; dsDNA, one strand shown. In short, it runs like this: as §1

Another experiment has as its target T9, SPDEF (Homo sapiens, UniProt O95238 1-335).
T9 sequence: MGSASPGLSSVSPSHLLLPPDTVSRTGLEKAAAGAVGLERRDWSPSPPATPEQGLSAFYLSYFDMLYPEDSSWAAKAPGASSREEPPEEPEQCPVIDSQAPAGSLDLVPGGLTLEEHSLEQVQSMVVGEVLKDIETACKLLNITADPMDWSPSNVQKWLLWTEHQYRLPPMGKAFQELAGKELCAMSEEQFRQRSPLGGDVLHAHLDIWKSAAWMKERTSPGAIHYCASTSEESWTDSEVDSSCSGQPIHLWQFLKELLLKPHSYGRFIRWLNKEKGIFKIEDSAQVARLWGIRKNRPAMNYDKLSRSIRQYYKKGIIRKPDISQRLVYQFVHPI
Conditions: protein: recombinant; tags: N-terminal GST; dsDNA, one strand shown. Summed up:
as §1

For another experiment, the target named is T10, ETV7 (Homo sapiens, UniProt Q9Y603 1-341).
T10 sequence: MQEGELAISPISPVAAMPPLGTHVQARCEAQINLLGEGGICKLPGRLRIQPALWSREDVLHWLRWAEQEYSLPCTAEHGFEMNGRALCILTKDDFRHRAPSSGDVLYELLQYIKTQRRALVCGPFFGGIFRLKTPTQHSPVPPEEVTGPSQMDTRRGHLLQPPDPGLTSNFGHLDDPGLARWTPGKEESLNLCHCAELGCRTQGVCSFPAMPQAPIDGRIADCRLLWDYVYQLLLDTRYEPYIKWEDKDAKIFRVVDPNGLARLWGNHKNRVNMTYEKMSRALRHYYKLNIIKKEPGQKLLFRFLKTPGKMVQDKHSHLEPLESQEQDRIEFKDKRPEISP
Particulars: protein: recombinant; tags: N-terminal GST; dsDNA, one strand shown. Summed up: as §1

A further experiment addresses T11, ELF5 (Homo sapiens, UniProt Q9UKW6-2 1-255).
T11 sequence: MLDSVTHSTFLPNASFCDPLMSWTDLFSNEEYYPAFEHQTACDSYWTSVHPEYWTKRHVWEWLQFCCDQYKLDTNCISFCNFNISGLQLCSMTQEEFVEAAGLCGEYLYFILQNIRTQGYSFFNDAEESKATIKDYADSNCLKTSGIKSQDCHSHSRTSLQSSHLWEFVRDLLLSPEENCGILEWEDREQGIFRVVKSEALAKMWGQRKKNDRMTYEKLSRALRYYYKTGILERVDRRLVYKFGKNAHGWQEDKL
Conditions: protein: recombinant; tags: N-terminal GST; dsDNA, one strand shown. Summed up:
as §1

A further experiment deals with T12, ETV3 (Homo sapiens, UniProt P41162-2 1-143).
T12 sequence: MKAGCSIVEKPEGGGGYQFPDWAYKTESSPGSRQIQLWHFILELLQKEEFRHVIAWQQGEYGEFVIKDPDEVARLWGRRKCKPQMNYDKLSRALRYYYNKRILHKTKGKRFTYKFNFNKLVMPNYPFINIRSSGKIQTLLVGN
Conditions: protein: recombinant; tags: N-terminal GST; dsDNA, one strand shown. In short, it runs like this:
as §1

The target in another experiment is ETV6 (Homo sapiens, UniProt P41212 1-452). Conditions: protein: recombinant; tags: N-terminal GST; dsDNA, one strand shown. In short, it runs like this:
as §1

For 1 sequence, binding signal results are on record in paper PMC7862700, “An all-to-all approach to the identification of sequence-specific readers for epigenetic DNA modifications on cytosine”.

ELF4, sequence (Q99607 whole entry): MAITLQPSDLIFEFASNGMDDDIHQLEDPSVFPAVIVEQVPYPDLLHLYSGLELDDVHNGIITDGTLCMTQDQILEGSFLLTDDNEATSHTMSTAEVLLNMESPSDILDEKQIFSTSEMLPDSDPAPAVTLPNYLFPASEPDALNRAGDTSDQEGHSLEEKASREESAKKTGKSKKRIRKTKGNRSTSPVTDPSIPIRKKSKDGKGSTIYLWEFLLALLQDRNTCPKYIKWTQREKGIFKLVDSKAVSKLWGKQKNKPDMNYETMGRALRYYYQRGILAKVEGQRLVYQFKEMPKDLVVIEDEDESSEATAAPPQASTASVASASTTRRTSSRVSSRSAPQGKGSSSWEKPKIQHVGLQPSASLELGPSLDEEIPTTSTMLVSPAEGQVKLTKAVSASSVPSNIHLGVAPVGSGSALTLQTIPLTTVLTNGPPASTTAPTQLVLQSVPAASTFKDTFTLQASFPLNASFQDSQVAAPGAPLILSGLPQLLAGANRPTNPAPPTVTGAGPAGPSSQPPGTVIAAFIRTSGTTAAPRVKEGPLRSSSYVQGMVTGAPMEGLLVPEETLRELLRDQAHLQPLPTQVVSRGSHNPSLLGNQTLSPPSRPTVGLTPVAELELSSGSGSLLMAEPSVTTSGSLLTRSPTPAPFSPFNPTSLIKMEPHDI
CRX, sequence (O43186 whole entry): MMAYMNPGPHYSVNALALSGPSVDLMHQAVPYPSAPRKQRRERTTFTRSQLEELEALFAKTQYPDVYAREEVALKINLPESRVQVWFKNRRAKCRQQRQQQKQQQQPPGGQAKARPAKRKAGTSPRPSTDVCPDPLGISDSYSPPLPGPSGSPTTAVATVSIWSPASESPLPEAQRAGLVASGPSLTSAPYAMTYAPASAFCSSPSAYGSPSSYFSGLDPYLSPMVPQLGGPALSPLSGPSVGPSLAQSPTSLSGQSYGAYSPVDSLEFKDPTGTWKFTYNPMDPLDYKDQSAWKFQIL
ETV1, sequence (P50549 whole entry): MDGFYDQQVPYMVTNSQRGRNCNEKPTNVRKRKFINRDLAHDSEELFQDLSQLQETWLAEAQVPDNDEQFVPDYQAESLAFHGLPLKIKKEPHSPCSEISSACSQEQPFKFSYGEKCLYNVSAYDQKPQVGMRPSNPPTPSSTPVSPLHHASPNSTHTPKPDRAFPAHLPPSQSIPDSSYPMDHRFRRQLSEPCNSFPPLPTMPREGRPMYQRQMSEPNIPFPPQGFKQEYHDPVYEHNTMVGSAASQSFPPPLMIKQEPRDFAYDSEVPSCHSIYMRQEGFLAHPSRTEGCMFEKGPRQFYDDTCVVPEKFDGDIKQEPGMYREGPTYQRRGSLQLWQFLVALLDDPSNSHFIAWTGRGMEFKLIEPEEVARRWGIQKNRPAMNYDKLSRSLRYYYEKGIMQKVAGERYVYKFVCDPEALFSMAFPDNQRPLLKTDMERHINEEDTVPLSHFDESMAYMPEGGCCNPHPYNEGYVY
HSF1, sequence (Q00613 whole entry): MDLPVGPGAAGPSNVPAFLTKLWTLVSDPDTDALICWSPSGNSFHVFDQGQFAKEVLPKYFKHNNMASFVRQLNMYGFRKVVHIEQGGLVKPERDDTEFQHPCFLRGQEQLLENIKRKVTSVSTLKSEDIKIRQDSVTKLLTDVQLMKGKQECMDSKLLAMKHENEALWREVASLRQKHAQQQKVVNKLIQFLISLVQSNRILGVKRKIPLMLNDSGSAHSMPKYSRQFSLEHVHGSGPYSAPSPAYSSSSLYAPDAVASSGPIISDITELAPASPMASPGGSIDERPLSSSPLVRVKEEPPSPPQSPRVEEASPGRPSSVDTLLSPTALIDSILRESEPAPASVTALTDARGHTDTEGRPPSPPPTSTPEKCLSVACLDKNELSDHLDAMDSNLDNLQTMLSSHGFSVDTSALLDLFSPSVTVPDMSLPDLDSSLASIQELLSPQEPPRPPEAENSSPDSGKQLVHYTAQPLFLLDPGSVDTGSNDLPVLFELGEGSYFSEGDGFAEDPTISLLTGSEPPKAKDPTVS
ETV5, sequence (P41161 whole entry): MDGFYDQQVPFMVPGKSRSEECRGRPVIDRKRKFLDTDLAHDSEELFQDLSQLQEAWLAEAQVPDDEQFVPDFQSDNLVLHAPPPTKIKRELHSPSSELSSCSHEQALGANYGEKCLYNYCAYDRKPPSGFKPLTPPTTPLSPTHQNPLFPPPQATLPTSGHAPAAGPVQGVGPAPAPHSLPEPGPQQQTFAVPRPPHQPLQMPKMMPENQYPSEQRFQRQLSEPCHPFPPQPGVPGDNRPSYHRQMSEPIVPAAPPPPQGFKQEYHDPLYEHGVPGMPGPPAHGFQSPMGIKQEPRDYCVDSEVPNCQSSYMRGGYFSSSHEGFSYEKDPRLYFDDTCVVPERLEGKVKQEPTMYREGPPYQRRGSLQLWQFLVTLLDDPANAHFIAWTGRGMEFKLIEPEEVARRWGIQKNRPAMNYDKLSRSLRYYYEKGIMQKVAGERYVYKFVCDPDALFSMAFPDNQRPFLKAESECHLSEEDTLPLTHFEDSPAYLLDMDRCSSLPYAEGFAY
ETV6, sequence (P41212 whole entry): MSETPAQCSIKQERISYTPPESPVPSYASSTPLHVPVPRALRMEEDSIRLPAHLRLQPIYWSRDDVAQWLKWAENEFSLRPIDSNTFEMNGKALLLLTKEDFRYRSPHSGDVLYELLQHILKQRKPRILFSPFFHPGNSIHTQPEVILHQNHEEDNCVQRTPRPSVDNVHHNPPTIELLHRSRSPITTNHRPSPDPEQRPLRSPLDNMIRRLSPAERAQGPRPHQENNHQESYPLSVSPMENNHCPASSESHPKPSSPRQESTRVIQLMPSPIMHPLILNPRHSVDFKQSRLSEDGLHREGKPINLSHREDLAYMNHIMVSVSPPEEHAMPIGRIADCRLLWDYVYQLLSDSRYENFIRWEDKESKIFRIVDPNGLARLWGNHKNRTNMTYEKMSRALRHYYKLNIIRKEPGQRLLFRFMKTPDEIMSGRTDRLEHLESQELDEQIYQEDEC

In the case of TTCTAC, the binding signal with FEV is 1.5 fold enrichment (6-mer frequency, TF over GST control); with ETV5, 1.55 fold enrichment (6-mer frequency, TF over GST control); in the experiment with HSF1, 2.46 fold enrichment (6-mer frequency, TF over GST control); in the experiment with SPIC it was 1.7 fold enrichment (6-mer frequency, TF over GST control); with ELF4, 1.48 fold enrichment (6-mer frequency, TF over GST control); in the experiment with ELK4, 1.59 fold enrichment (6-mer frequency, TF over GST control). Besides, the binding signal with ETV2 is 1.53 fold enrichment (6-mer frequency, TF over GST control); in the experiment with ELF3 it was 1.64 fold enrichment (6-mer frequency, TF over GST control); with CRX, 1.69 fold enrichment (6-mer frequency, TF over GST control); in the experiment with ETV1, 1.56 fold enrichment (6-mer frequency, TF over GST control); with ERF it was 1.7 fold enrichment (6-mer frequency, TF over GST control); in the experiment with ETV3L it was 1.51 fold enrichment (6-mer frequency, TF over GST control). In addition, the binding signal with ETS2 was 1.62 fold enrichment (6-mer frequency, TF over GST control); with SPDEF, 1.5 fold enrichment (6-mer frequency, TF over GST control); with ETV7, 1.54 fold enrichment (6-mer frequency, TF over GST control); with ELF5 it was 1.54 fold enrichment (6-mer frequency, TF over GST control); with ETV3 it was 1.41 fold enrichment (6-mer frequency, TF over GST control); in the experiment with ETV6, 1.49 fold enrichment (6-mer frequency, TF over GST control).
